PubChem BioAssay (Tox21)
Inconclusive results are not listed. A number with no mark means an inactive call. Calls of active or inactive are those of the source. Calls come from the whole dose curve.

Assay: p53 small molecule agonists, cell-based qHTS assay with rat liver microsomes (AID 1963578)
Conditions: HCT-116 p53RE-bla, beta-lactamase ratio, 16 h; series mostly up to 66 µM; activation: at the top concentration
Source text: U.S. Tox21 Program National Center for Advancing Translational Sciences [NCATS] Division of Preclinical Innovation [DPI] U.S. Environmental Protection Agency [EPA] National Institutes of Environmental Health Sciences [NIEHS] National Toxicology Program [NTP] U.S. Food and Drug Administration [FDA] Tox21 Assay Overview: p53, a tumor suppressor protein, is activated following cellular insult, including DNA damage and other cellular stresses. The activation of p53 regulates cell fate by inducing DNA repair, cell cycle arrest, apoptosis, or cellular senescence. The activation of p53, therefore, is a good indicator of DNA damage and other cellular stresses. […] The activation of the reporter gene under culture conditions can be detected by fluorescence intensity. This cell line was used to screen the Tox21 10K compound library in the condition of presence of rat liver microsomes and to identify agonists that activate the p53 signaling pathway after in vitro metabolic activation (Ooka et al., Archive of Toxicology 96:1975-1987, 2022).
Tox21 Assay Protocol Summary: The p53RE-bla cells were dispensed at 4,000cells/3ul/well in 1536-well black-clear bottom plates. After the assay plates were incubated at 37 C, 5% CO2 incubator for 5 hours, 23 nL of compounds dissolved in DMSO, positive controls or DMSO only was transferred to the assay plate. Following compound addition, 3 uL of rat liver microsomes (Molecular Toxicology, Boone, NC) at final concentration of 0.5 mg/mL and 1uL of Beta-Nicotinamide adenine dinucleotide 2-phosphate (NADPH) at final concentration of 0.5 mg/mL were transferred to the assay plate. The plates were incubated at 37 C for 16 hours. 1 uL of LiveBLAzer detection mixture was added to each well and the plates were incubated at room temperature in the dark for 2 h.
% is set by controls: 0 for no effect and ±100 for the full control effect.

SMILES | activation | Potency
Cc1cccc(C)c1NC(=O)CN1CCN(CCCC(c2ccc(F)cc2)c2ccc(F)cc2)CC1 | -2.49% [at 30.3 µM] | –
NC[C@H]1O[C@H](O[C@H]2[C@H](O)[C@@H](O[C@H]3O[C@H](CO)[C@@H](O)[C@H](N)[C@H]3O)[C@H](N)C[C@@H]2N)[C@H](O)[C@@H](O)[C@@H]1O | 6.15% [at 5.99 µM] | –
OCCCCCO | 9.31% | –
CC(C)COC(=O)CC(C(=O)OCC(C)C)S(=O)(=O)O (stereo not given) | 2.41% | –
CCCCCCCCCCCCCOS(=O)(=O)O | -3.43% | –
O=S(=O)(Oc1ccc(Cl)cc1)c1ccccc1 | 8.73% | –
O=S(=O)(O)c1cc(S(=O)(=O)O)c2ccc3c(S(=O)(=O)O)cc(S(=O)(=O)O)c4ccc1c2c43 | -1.38% [at 13.6 µM] | –
CCc1ccc(C(c2ccc(CC)cc2)C(Cl)Cl)cc1 | -1.06% | –
O=c1cc(-c2ccc(O)cc2)oc2cc(O)cc(O)c12 | – | inactive
O=C(O)C1(C(=O)Nc2ccc(Cl)cc2Cl)CC1 | -4.43% | –
CC1(CO)CN(c2ccccc2)NC1=O (stereo not given) | -1.74% | –
O=Cc1ccc(Cl)c([N+](=O)[O-])c1 | 2.94% | –
c1coc(Cn2cccc2)c1 | -0.118% | –
CC(=O)Nc1ccc(S(=O)(=O)Nc2ccc([N+](=O)[O-])cc2)cc1 | -3.18% [at 30.3 µM] | –
Cc1ccc([N+](=O)[O-])c(N)c1 | -6.65% | –
Cc1cc(Nc2ccc(O)cc2)ccc1N | -1.8% | –
CC/C=C1/OC(=O)c2ccccc21 | 0.836% | –
C[C@H]1O[C@@H](O[C@H]2CC[C@@]3(C)[C@H](CC[C@@H]4[C@@H]3C[C@@H](O)[C@]3(C)[C@@H](C5=CC(=O)OC5)CC[C@]43O)C2)C[C@H](O)[C@@H]1O[C@H]1C[C@H](O)[C@H](O[C@H]2C[C@H](O)[C@H](O[C@@H]3O[C@H](CO)[C@@H](O)[C@H](O)[C@H]3O)[C@@H](C)O2)[C@@H](C)O1 | -5.84% [at 30.3 µM] | –
Cc1ccccc1N=Nc1ccc(N=Nc2c(O)ccc3ccccc23)c(C)c1 | 1.53% [at 30.3 µM] | –
Oc1ccc2c(c1)-c1ccccc1C2 | -4.55% | –

SMILES | activation | Potency
COc1cc(C(=O)OCCCN2CCCN(CCCOC(=O)c3cc(OC)c(OC)c(OC)c3)CC2)cc(OC)c1OC | -3.53% [at 30.3 µM] | –
CCC(=O)OCCC(C)CCC=C(C)C (stereo not given) | -2.17% | –
CC(=O)OCC(=O)[C@@]1(O)[C@H](OC(C)=O)C[C@H]2[C@@H]3CCC4=CC(=O)C=C[C@]4(C)[C@@]3(F)[C@@H](O)C[C@@]21C | 0.059% [at 30.3 µM] | –
CC(C(=O)O)c1ccc2c(c1)[nH]c1ccc(Cl)cc12 (stereo not given) | -5.81% [at 30.3 µM] | –
CCCC1C(CC)=CC(CC)=CN1c1ccccc1 (stereo not given) | 1.83% | –
CCCCCCCCn1sc(Cl)c(Cl)c1=O | 0.0861% | –
CCC(C)n1ncn(-c2ccc(N3CCN(c4ccc(OC[C@H]5CO[C@](Cn6cncn6)(c6ccc(Cl)cc6Cl)O5)cc4)CC3)cc2)c1=O (stereo not given in full) | -0.564% [at 30.3 µM] | –
CSc1c(Cl)c(Cl)c(Cl)c(Cl)c1Cl | 0.12% | –
O=C1c2ccccc2Cc2ccccc21 | 11.2% | –
Cc1cccc(C)c1NC(=O)C(C)N (stereo not given) | 0.432% [at 30.3 µM] | –
CN[C@H]1CC[C@@H](c2ccc(Cl)c(Cl)c2)c2ccccc21 | 2.57% [at 30.3 µM] | –
Nc1c(I)cc(I)c(C(=O)N(CCC(=O)O)c2ccccc2)c1I | -2.68% [at 30.3 µM] | –
O=C=Nc1ccc(Cl)c(Cl)c1 | -4.94% | –
O=S(=O)(c1ccc(OCc2ccccc2)cc1)c1ccccc1O | 0.22% | –
O=C1NC(=O)C2CC=CCC12 (stereo not given) | 0.807% | –
O=C(NOCC1CC1)c1ccc(F)c(F)c1Nc1ccc(I)cc1Cl | -8.31% [at 30.3 µM] | –
c1ccc(OCc2ccc(CCCN3CCOCC3)cc2)cc1 | 0.15% [at 30.3 µM] | –
CN1C[C@H]2c3ccccc3Oc3ccc(Cl)cc3[C@@H]2C1 | 4.97% [at 30.3 µM] | –
C=CC(=O)[O-].C=CC(=O)[O-].[Zn+2] | 0.339% | –
Cc1cc2cc3c(C)cc(=O)oc3c(C)c2o1 | 1.5% [at 30.3 µM] | –
